Laboratory results from PubChem BioAssay (NCATS).
Inconclusive results are not listed. The source made the active and inactive calls. Calls come from the whole dose curve; as a rule, active = well fitted curve in the direction sought with a large enough effect; inconclusive = small, poorly fitted or top-dose-only effect, or another doubt; inactive = no such curve, though single readings can be large; an effect the other way counts as inactive or inconclusive.

Columns and labels:
[1] = qHTS of pediatric cancer cell lines to identify multiple opportunities for drug repurposing: Primary screen for control Hh wild type fibroblast cells (AID 1347106);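 note: series mostly up to about 46 µM; a drop in luminescence marks cytotoxicity and a rise apparent proliferation; nearly all actives have a fitted effect of over 55% in size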
Method in brief: (§1)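 Viability after 48 h compound treatment at 37C, 500-1,000 cells/well, read as ATP luminescence with CellTiter-Glo. Primary screens used 11-point (MIPE, 0.78 nM-46 µM) or 8-point (NPC, 0.59 nM-46 µM) final concentrations; follow-up screens used 11-point dilutions.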

[2] = qHTS of pediatric cancer cell lines to identify multiple opportunities for drug repurposing: Primary screen for Rh30 cells (AID 1347107); note: series mostly up to about 46 µM; nearly all actives have a fitted effect of over 75% in size
Method in brief: as §1

[3] = qHTS of pediatric cancer cell lines to identify multiple opportunities for drug repurposing: Primary screen for Rh41 cells (AID 1347108);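 note: series mostly up to about 46 µM; luminescence drop marks cytotoxic hits; nearly all actives have a fitted effect of over 70% in size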
Method in brief: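 500-1,000 cells/well; 5 h pre-incubation 37 °C/5% CO2; compound pinned; 48 h; CellTiter-Glo, 15 min RT; luminescence. MIPE 11-pt from 0.78 nM, NPC 8-pt from 0.59 nM final. Bortezomib 2.3 µM final as positive control.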

[4] = qHTS of pediatric cancer cell lines to identify multiple opportunities for drug repurposing: Confirmatory screen for NB1643 cells (AID 1347109); note: nearly all actives have a fitted effect of over 45% in size
Method in brief: as §1

[5] = qHTS of pediatric cancer cell lines to identify multiple opportunities for drug repurposing: Confirmatory screen for A673 cells (AID 1347110); note: nearly all actives have a fitted effect of over 65% in size
Method in brief: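 Viability was read as ATP luminescence (CellTiter-Glo) after 48 h of compound exposure at 37 C in A673 cells seeded at 500-1,000/well. Titrations reached 46 uM final, with 11 points in the confirmatory screen. Concentration-response curves were fitted directly.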

[6] = qHTS of pediatric cancer cell lines to identify multiple opportunities for drug repurposing: Confirmatory screen for SK-N-MC cells (AID 1347111);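 note: cells exposed to compound for 48 h before the readout; nearly all actives have a fitted effect of over 70% in size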
Method in brief: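 SK-N-MC cells at 500-1,000 cells/well in growth media were pre-incubated 5 h, then exposed to compounds at 11-point dilutions for 48 h at 37 degrees C, 5% CO2. Viability was read as CellTiter-Glo luminescence.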

[7] = qHTS of pediatric cancer cell lines to identify multiple opportunities for drug repurposing: Confirmatory screen for BT-12 cells (AID 1347112); note: nearly all actives have a fitted effect of over 55% in size
Method in brief: as §1

[8] = qHTS of pediatric cancer cell lines to identify multiple opportunities for drug repurposing: Confirmatory screen for LAN-5 cells (AID 1347113); note: nearly all actives have a fitted effect of over 65% in size
Method in brief: as §1

[9] = qHTS of pediatric cancer cell lines to identify multiple opportunities for drug repurposing: Confirmatory screen for SJ-GBM2 cells (AID 1347116); note: nearly all actives have a fitted effect of over 60% in size
Method in brief: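 Viability measured as metabolically active cells via CellTiter-Glo luminescence following 48 hours of compound exposure, 11-point dilutions in confirmatory testing. 500-1,000 cells/well plated 5 hours before dosing; controls were DMSO and 2.3 µM bortezomib.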

[10] = qHTS of pediatric cancer cell lines to identify multiple opportunities for drug repurposing: Confirmatory screen for BT-37 cells (AID 1347117); note: nearly all actives have a fitted effect of over 55% in size
Method in brief: as §1

[11] = qHTS of pediatric cancer cell lines to identify multiple opportunities for drug repurposing: Confirmatory screen for TC32 cells (AID 1347118); note: nearly all actives have a fitted effect of over 65% in size
Method in brief: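 Luminescent CellTiter-Glo read-out of metabolically active TC32 cells after 48 h compound exposure. Primary: MIPE 11-point, 0.78 nM–46 µM; NPC 8-point, 0.59 nM–46 µM. Confirmatory: 11-point dilutions.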

[12] = qHTS of pediatric cancer cell lines to identify multiple opportunities for drug repurposing: Confirmatory screen for control Hh wild type fibroblast cells (AID 1347121); note: nearly all actives have a fitted effect of over 70% in size
Method in brief: as §1

[13] = qHTS of pediatric cancer cell lines to identify multiple opportunities for drug repurposing: Confirmatory screen for U-2 OS cells (AID 1347122); note: nearly all actives have a fitted effect of over 65% in size
Method in brief: as §1

[14] = qHTS of pediatric cancer cell lines to identify multiple opportunities for drug repurposing: Confirmatory screen for Rh41 cells (AID 1347123); note: nearly all actives have a fitted effect of over 60% in size
Method in brief: as §1

[15] = qHTS of pediatric cancer cell lines to identify multiple opportunities for drug repurposing: Confirmatory screen for RD cells (AID 1347124)
Method in brief: as §1

[16] = qHTS of pediatric cancer cell lines to identify multiple opportunities for drug repurposing: Confirmatory screen for Rh18 cells (AID 1347125); note: nearly all actives have a fitted effect of over 55% in size
Method in brief: as §1

[17] = qHTS of pediatric cancer cell lines to identify multiple opportunities for drug repurposing: Confirmatory screen for Rh30 cells (AID 1347126); note: nearly all actives have a fitted effect of over 55% in size
Method in brief: as §1

[18] = qHTS of pediatric cancer cell lines to identify multiple opportunities for drug repurposing: Confirmatory screen for Saos-2 cells (AID 1347127); note: nearly all actives have a fitted effect of over 60% in size
Method in brief: as §1

[19] = qHTS of pediatric cancer cell lines to identify multiple opportunities for drug repurposing: Confirmatory screen for OHS-50 cells (AID 1347128)
Method in brief: as §1

[20] = qHTS of pediatric cancer cell lines to identify multiple opportunities for drug repurposing: Confirmatory screen for MG 63 (6-TG R) cells (AID 1347119); note: nearly all actives have a fitted effect of over 55% in size
Method in brief: as §1

Measured: Potency

COC(c1ccccc1)(c1ccccc1)[C@H](Oc1nc(C)cc(C)n1)C(=O)O
inactive: [1] | [2] | [3]

COc1ccc2cc3[n+](cc2c1OC)CCc1cc2c(cc1-3)OCO2
inactive: [1] | [2]

CN(CCOc1ccc(CC2SC(=O)NC2=O)cc1)c1ccccn1 (stereo not given)
inactive: [1] | [2] | [3]

NS(=O)(=O)c1cc2c(cc1Cl)NC(C(Cl)Cl)NS2(=O)=O (stereo not given)
inactive: [1] | [2] | [3]

CN1CCN(c2c(F)cc3c(=O)c(C(=O)O)cn4c3c2OCN4C)CC1
inactive: [1] | [2] | [3]

Cc1nnc(NS(=O)(=O)c2ccc(N)cc2)s1
inactive: [1] | [2]

CC(C)Cn1cnc2c(N)nc3ccccc3c21
inactive: [1] | [2]

C[C@@H]1CN(c2c(F)c(N)c3c(=O)c(C(=O)O)cn(C4CC4)c3c2F)C[C@H](C)N1
inactive: [1] | [2] | [3]

CNC1CCCN(c2c(F)cc3c(=O)c(C(=O)O)cn(C4CC4)c3c2OC)C1 (stereo not given)
inactive: [1] | [2]

O=C(O)CCn1c2c(c3ccccc31)C[C@H](NS(=O)(=O)c1ccc(F)cc1)CC2
inactive: [1] | [2] | [3]

CCCN[C@H]1CCc2nc(N)sc2C1
inactive: [1] | [2] | [3]

COc1ccccc1OCC(O)COC(N)=O (stereo not given)
inactive: [1] | [2] | [3]

O=C(O)c1ccc(-n2nc(-c3ccccc3O)nc2-c2ccccc2O)cc1
inactive: [1]

CC(=O)CC(c1ccccc1)c1c(O)c2ccccc2oc1=O (stereo not given)
inactive: [1] | [2] | [3]

O=S(=O)(c1cccc2cnccc12)N1CCCNCC1
inactive: [1] | [2] | [3]

CC[C@H](NC(C)C)[C@H](O)c1ccc(O)c2[nH]c(=O)ccc12
inactive: [1] | [2] | [3]

C1CCC(C(CC2CCCCN2)C2CCCCC2)CC1 (stereo not given)
inactive: [1] | [2]

CCCCCCNC(=O)n1cc(F)c(=O)[nH]c1=O
inactive: [1] | [2] | [3]

CC(=O)Oc1ccccc1C(=O)Nc1ncc([N+](=O)[O-])s1
inactive: [1]

O=C(O)C1CCCN(CCC=C(c2ccccc2)c2ccccc2)C1 (stereo not given)
inactive: [1]

CCOC(=O)c1ccc(OC(=O)CCCCCN=C(N)N)cc1
inactive: [1] | [2] | [3]

Nc1ccc(S(=O)(=O)Nc2ccccn2)cc1
inactive: [1] | [2] | [3]

COc1cc2ncnc(Nc3cccc(Cl)c3)c2cc1OC
inactive: [1] | [2]

CC1=CC(=O)c2ccccc2C1=O
inactive: [1] | [2]

CC[C@H](C)C(=O)O[C@H]1C[C@@H](C)C=C2C=C[C@H](C)[C@H](CC[C@@H]3C[C@@H](O)CC(=O)O3)[C@H]21
inactive: [1]

COc1ccc2c(c1)c(CC(=O)OCC(=O)O)c(C)n2C(=O)c1ccc(Cl)cc1
inactive: [1]

O=C(O)c1cn(C2CC2)c2cc(N3CCNCC3)c(F)cc2c1=O
inactive: [1] | [2] | [3]

Cc1cc(NS(=O)(=O)c2ccc(N)cc2)no1
inactive: [1] | [2] | [3]

NC(N)=NC(N)=NCCc1ccccc1
inactive: [1]

OCc1ccc(-c2nn(Cc3ccccc3)c3ccccc23)o1
inactive: [1] | [2]

O=C(O)c1cccnc1
inactive: [1] | [2] | [3]

O=c1cc(O)c(Cl)c[nH]1
inactive: [1] | [2]

Cc1nnc(C(=O)NC(C)(C)c2nc(C(=O)NCc3ccc(F)cc3)c(O)c(=O)n2C)o1
inactive: [1] | [2] | [3]

CCOC(=O)[C@H](CCc1ccccc1)N[C@H]1CCc2ccccc2N(CC(=O)O)C1=O
inactive: [1]

O[C@@H](CNC[C@H](O)[C@H]1CCc2cc(F)ccc2O1)[C@@H]1CCc2cc(F)ccc2O1
inactive: [1] | [2]

COc1ncnc(NS(=O)(=O)c2ccc(N)cc2)c1OC
inactive: [1] | [2] | [3]

NC(=O)c1ccc2[nH]ccc2c1
inactive: [1]

CCCOc1ccc(C(=O)OCCN(CC)CC)cc1N
inactive: [1] | [2] | [3]

C[C@@H](NCCCc1cccc(C(F)(F)F)c1)c1cccc2ccccc12
inactive: [1] | [2] | [3]

C[C@@H](CN1CC(=O)NC(=O)C1)N1CC(=O)NC(=O)C1
not listed: [20]
inactive: all other assays above

Cn1nnc2c(C(N)=O)ncn2c1=O
inactive: all assays above
